# Measurements as given in PubChem BioAssay.
# Values joined by “and” are separate entries in the source; they are usually repeats but may differ in a detail not shown here. Identical values can stand only once. Results filed as inconclusive are left out. For some assays here: Results with a measured potency or affinity are listed apart. Active and inactive are the calls of the source. Unless noted, the rule behind the calls is not given here.
# Assays:
# [1] = modulation of C. elegans fzo-1 (AID 1259413);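 note: fzo-1 mutant C. elegans worms in liquid wells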; conditions: C. elegans fzo-1 modulator screen, mean read-out; stronger effect = higher value
# [2] = target: Protein kinase 7 (PK7), Plasmodium falciparum 3D7 (PF3D7_0213400) (UniProt Q7YTF7); test: inhibition of Plasmodium PK7 catalytic activity – biochemical, TCAMS antimalarial set, Kinase-Glo luminescence (AID 1159587); conditions: recombinant PfPK7, Kinase-Glo ATP depletion luminescence
# [3] = target: Calcium-dependent protein kinase 4 (Plasmodium falciparum (isolate 3D7)) (UniProt Q8IBS5); test: PfCDPK4 kinase inhibitors, biochemical, TCAMS library (AID 1159588; cut-off not given, nearly all actives have IC50 up to about 0.91 µM); conditions: recombinant PfCDPK4, Kinase-Glo ATP depletion luminescence
# [4] = differential killing of epithelial or mesenchymal cells, primary screen, imaging, PC-3E GFP, TEM4-18 mCherry, co-culture (AID 1345086;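 active = compounds killing one labelled cell type while sparing the other, by normalised counts and ratio limits, not self-fluorescent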;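 for all read-outs here: cells exposed to compound for 72 h before imaging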;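 for red/green cell ratio (normalised): normalised mesenchymal count divided by normalised epithelial count so high means epithelial killing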); conditions: imaging cell counts, at 1 µM; for red/green cell ratio (normalised): actives lie on both sides, counts scaled to control wells, 1 = unselective
# [5] = system: Aerobactin synthetase IucA (Klebsiella pneumoniae); test: IucA aerobactin synthetase inhibitors, biochemical, Tocris library, absorbance (AID 1345561); conditions: purified IucA enzyme assay, absorbance (OD) read-out; stronger effect = lower value;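 tested at 8 µM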;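 note: 100% = enzyme without compound and 0% = no enzyme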
# [6] = growth inhibition of DIPG glioma cells, dose response, cell-based, SU-DIPG-XVII, MIPE5.0, CellTiter-Glo, qHTS (AID 1347060; cut-off not given, nearly all actives have AC50 up to about 26 µM); conditions: SU-DIPG-XVII viability, CellTiter-Glo ATP luminescence
# [7] = growth inhibition of DIPG glioma cells, dose response, cell-based, SU-DIPG-XIII, MIPE4.0, CellTiter-Glo, qHTS (AID 1347061; cut-off not given, nearly all actives have AC50 up to about 37 µM;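 note: cells exposed to compound for 48 hours before readout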); conditions: SU-DIPG-XIII viability, CellTiter-Glo ATP luminescence
# [8] = growth inhibition of DIPG glioma cells, dose response, cell-based, JHH-DIPG-1, MIPE4.0, CellTiter-Glo, qHTS (AID 1347062; cut-off not given, nearly all actives have AC50 up to about 27 µM); conditions: JHH-DIPG-1 viability, CellTiter-Glo ATP luminescence
# [9] = growth inhibition of DIPG glioma cells, dose response, cell-based, SU-DIPG-IV, MIPE4.0, CellTiter-Glo, qHTS (AID 1347063; cut-off not given, nearly all actives have AC50 up to about 30 µM;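 note: compound exposure lasted 48 hours before the viability readout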); conditions: SU-DIPG-IV viability, CellTiter-Glo ATP luminescence
# [10] = growth inhibition of DIPG glioma cells, dose response, cell-based, SU-DIPG-XIII, MIPE5.0, CellTiter-Glo, qHTS (AID 1347064; cut-off not given, nearly all actives have AC50 up to about 23 µM); conditions: SU-DIPG-XIII viability, CellTiter-Glo ATP luminescence
# [11] = measured here: epithelial PC-3E GFP cell survival
# [12] = measured here: mesenchymal TEM4-18 mCherry cell survival
# Chain of Protein kinase 7 (PK7), Plasmodium falciparum 3D7 (PF3D7_0213400) (Q7YTF7 1-343): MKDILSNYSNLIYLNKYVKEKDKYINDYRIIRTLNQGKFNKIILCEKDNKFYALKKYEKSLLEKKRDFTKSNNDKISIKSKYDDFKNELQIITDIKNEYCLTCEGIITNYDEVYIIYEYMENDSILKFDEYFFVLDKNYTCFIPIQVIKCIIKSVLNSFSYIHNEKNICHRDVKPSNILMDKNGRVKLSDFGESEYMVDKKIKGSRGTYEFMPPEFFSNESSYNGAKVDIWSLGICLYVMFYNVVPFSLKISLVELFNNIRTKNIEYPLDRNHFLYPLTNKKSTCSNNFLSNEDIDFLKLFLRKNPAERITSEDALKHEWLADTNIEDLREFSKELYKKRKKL
# Chain of Calcium-dependent protein kinase 4 (Plasmodium falciparum (isolate 3D7)) (Q8IBS5 whole entry, looked up): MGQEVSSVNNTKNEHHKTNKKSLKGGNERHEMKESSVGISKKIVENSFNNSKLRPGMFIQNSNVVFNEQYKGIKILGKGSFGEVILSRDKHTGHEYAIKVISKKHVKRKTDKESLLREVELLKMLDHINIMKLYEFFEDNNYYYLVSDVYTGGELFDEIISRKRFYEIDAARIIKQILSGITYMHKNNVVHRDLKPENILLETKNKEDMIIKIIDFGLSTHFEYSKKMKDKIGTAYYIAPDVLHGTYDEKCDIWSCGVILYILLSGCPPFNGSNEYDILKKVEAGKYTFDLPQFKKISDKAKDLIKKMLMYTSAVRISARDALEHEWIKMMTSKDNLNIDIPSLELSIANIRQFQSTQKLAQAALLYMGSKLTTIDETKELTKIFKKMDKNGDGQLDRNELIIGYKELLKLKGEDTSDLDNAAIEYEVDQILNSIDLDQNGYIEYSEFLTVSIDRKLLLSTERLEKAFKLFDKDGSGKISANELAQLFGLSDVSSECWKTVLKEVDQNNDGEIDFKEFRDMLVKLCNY
structure (smiles),measurement,setting,value
OCc1cccnc1,mean signal,[1],224 (inactive)
CN(C)CC[C@@H](c1ccc(Cl)cc1)c1ccccn1,mean signal,[1],251 (inactive)
CCN(CC)Cc1cc(Nc2ccnc3cc(Cl)ccc23)ccc1O,outcome,[2],inactive
same,outcome,[3],inactive
C[C@H](NC(CCc1ccccc1)C(=O)O)C(=O)N1CCC[C@H]1C(=O)O (some centres undefined),mean signal,[1],226 (inactive)
CC[N+](C)(CC)CCOC(=O)C(O)(c1ccccc1)C1CCCCC1 (centres undefined),mean signal,[1],260 (inactive)
same,red/green cell ratio (normalised),[4],0.95 (inactive)
same,normalised cell number,[4]; [11],1.13
same,normalised cell number,[4]; [12],1.07
C[n+]1ccccc1/C=N/O,mean signal,[1],252 (inactive)
same,red/green cell ratio (normalised),[4],0.85 (inactive)
same,normalised cell number,[4]; [11],1.37
same,normalised cell number,[4]; [12],1.16
Clc1ccc2c(c1)CCc1cccnc1C2=C1CCNCC1,mean signal,[1],228 (inactive)
same,red/green cell ratio (normalised),[4],0.84 (inactive) and 1.39 (inactive)
same,normalised cell number,[4]; [11],1.16 and 0.83
same,normalised cell number,[4]; [12],0.98 and 1.15
OCc1cc(C(O)CNCCCCCCOCCCCc2ccccc2)ccc1O (centres undefined),mean signal,[1],253 (inactive)
same,red/green cell ratio (normalised),[4],1.18 (inactive)
same,normalised cell number,[4]; [11],0.82
same,normalised cell number,[4]; [12],0.97
same,remaining activity,[5],115% (inactive)
Cn1nnc2c(C(N)=O)ncn2c1=O,mean signal,[1],230 (inactive)
same,red/green cell ratio (normalised),[4],1.08 (inactive)
same,normalised cell number,[4]; [11],1.03
same,normalised cell number,[4]; [12],1.11
same,remaining activity,[5],102% (inactive)
same,outcome,[6],inactive
same,outcome,[7],inactive
same,outcome,[8],inactive
same,outcome,[9],inactive
same,outcome,[10],inactive
COC(=O)C1=C(C)NC(C)=C(C(=O)OCC(C)C)C1c1ccccc1[N+](=O)[O-] (centres undefined),mean signal,[1],228 (inactive)
same,red/green cell ratio (normalised),[4],0.97 (inactive)
same,normalised cell number,[4]; [11],1.11
same,normalised cell number,[4]; [12],1.08
CC(=O)OCC(=O)NCCCOc1cccc(CN2CCCCC2)c1,mean signal,[1],244 (inactive)
same,red/green cell ratio (normalised),[4],1.02 (inactive)
same,normalised cell number,[4]; [11],0.98
same,normalised cell number,[4]; [12],1
NC1CCN(c2nc3c(cc2F)c(=O)c(C(=O)O)cn3-c2ccc(F)cc2F)C1 (centres undefined),mean signal,[1],292 (inactive)
same,red/green cell ratio (normalised),[4],0.9 (inactive)
same,normalised cell number,[4]; [11],1.14
same,normalised cell number,[4]; [12],1.02
